{
  "source": "the supplement of paper PMC7411640",
  "note": "Counter-ions that a name gives are not always drawn.",
  "data": [
    {"test_system": "MDA-MB-468", "assay": "phospho-S6 immunofluorescence (DAPI-normalised), per-plate z-score; higher = higher phospho-S6 signal (less pathway suppression)", "conditions": "co-treatment: vehicle; 24 h", "description": "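GPCR-targeted compound library (MedChemExpress HY-L006) tested on MDA-MB-468 PTEN-null TNBC cells in 384-well plates at 0.1, 1 or 10 uM, combined with vehicle, GDC0941 450 nM or lapatinib 1 uM, for 24 h. Phospho-S6 (S240/244) immunofluorescence normalised to DAPI and expressed as a per-plate z-score; values are the mean of biological triplicates.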", "values": [
      {"molecule": "CCCCCCOc1nsnc1C1=CCCN(C)C1", "note": "[Xanomeline (oxalate)] (compound 10 µM)", "phospho-S6 immunofluorescence (z-score)": 1.16},
      {"molecule": "O=C1NCC2(CCN(CCc3ccccc3)CC2)O1", "note": "[Fenspiride (Hydrochloride)] (compound 10 µM)", "phospho-S6 immunofluorescence (z-score)": 1.01},
      {"molecule": "O=C(c1ccc(F)cc1)C1CCN(CCn2c(=O)[nH]c3ccccc3c2=O)CC1", "note": "[Ketanserin (tartrate)] (compound 10 µM)", "phospho-S6 immunofluorescence (z-score)": 0.68},
      {"molecule": "CNS(=O)(=O)Cc1ccc2[nH]cc(CCN(C)C)c2c1", "note": "[Sumatriptan (succinate)] (compound 10 µM)", "phospho-S6 immunofluorescence (z-score)": 0.55},
      {"molecule": "C=CCN1CCCC1CNC(=O)c1cc(S(N)(=O)=O)cc(OC)c1OC", "note": "(configuration not stated) [Veralipride] (compound 10 µM)", "phospho-S6 immunofluorescence (z-score)": 0.08},
      {"molecule": "CC(C)(Cc1ccc2ccccc2c1)NC[C@@H](O)COc1cccc(Cl)c1C#N", "note": "(compound 10 µM)", "phospho-S6 immunofluorescence (z-score)": -10.1},
      {"molecule": "COc1cc2nc(N(C)CCCNC(=O)C3CCCO3)nc(N)c2cc1OC", "note": "(configuration not stated) [Alfuzosin] (compound 10 µM)", "phospho-S6 immunofluorescence (z-score)": -0.19}
    ]}
  ]
}
